# Tests used:
# [1] = molecular target: Serine/threonine-protein kinase PAK 5 (Homo sapiens) (UniProt Q9P286); details: at 1 µM
# [2] = molecular target: Serine/threonine-protein kinase PAK 5 (Homo sapiens) (UniProt Q9P286); details: at 10 µM
# [3] = molecular target: Serine/threonine-protein kinase PAK 6 (Homo sapiens) (UniProt Q9NQU5); details: at 1 µM
# [4] = molecular target: Serine/threonine-protein kinase PAK 6 (Homo sapiens) (UniProt Q9NQU5); details: at 10 µM
# [5] = molecular target: PAS domain-containing serine/threonine-protein kinase (Homo sapiens) (UniProt Q96RG2); details: at 1 µM
# Chain of PAS domain-containing serine/threonine-protein kinase (Homo sapiens) (Q96RG2 whole entry, the tested form may be a part): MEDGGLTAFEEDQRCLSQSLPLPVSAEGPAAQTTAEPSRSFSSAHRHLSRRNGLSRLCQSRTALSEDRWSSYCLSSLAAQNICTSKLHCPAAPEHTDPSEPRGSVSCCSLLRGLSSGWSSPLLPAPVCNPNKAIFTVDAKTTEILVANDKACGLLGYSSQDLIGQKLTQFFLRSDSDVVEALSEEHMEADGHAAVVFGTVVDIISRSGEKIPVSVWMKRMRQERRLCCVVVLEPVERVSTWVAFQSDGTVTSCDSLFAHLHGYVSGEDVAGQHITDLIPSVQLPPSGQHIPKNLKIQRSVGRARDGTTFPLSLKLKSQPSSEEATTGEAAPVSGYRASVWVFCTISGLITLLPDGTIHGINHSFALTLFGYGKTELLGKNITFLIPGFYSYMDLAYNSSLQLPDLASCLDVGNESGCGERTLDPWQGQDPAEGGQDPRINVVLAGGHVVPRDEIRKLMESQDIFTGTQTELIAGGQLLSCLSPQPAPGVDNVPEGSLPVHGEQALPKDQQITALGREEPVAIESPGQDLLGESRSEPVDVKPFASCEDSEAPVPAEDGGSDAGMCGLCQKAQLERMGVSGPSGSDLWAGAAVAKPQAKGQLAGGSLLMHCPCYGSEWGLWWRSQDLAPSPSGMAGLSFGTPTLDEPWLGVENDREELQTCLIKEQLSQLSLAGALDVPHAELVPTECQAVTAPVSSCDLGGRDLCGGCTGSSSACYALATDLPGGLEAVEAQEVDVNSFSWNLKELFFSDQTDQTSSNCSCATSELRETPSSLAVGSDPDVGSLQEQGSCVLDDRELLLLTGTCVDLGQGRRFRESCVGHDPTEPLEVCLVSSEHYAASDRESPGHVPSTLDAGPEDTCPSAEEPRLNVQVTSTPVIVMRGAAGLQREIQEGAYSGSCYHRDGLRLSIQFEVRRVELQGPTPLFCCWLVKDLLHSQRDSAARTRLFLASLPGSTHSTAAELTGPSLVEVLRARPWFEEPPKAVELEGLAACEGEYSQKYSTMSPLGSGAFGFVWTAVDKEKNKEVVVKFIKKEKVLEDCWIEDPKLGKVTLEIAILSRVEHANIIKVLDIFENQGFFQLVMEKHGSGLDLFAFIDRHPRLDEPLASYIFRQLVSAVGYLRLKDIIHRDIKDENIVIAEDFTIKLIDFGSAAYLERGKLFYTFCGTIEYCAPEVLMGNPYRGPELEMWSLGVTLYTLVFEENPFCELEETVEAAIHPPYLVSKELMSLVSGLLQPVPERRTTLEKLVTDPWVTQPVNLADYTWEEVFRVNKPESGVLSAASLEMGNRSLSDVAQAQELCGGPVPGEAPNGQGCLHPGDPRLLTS
# [6] = molecular target: PAS domain-containing serine/threonine-protein kinase (Homo sapiens) (UniProt Q96RG2); details: at 10 µM
# [7] = molecular target: Activated CDC42 kinase 1 (Homo sapiens) (UniProt Q07912); details: at 1 µM
# [8] = molecular target: Activated CDC42 kinase 1 (Homo sapiens) (UniProt Q07912); details: at 10 µM
# [9] = molecular target: ALK tyrosine kinase receptor (Homo sapiens) (UniProt Q9UM73); details: at 1 µM
# Chain of ALK tyrosine kinase receptor (Homo sapiens) (Q9UM73 19-1620 limits assumed): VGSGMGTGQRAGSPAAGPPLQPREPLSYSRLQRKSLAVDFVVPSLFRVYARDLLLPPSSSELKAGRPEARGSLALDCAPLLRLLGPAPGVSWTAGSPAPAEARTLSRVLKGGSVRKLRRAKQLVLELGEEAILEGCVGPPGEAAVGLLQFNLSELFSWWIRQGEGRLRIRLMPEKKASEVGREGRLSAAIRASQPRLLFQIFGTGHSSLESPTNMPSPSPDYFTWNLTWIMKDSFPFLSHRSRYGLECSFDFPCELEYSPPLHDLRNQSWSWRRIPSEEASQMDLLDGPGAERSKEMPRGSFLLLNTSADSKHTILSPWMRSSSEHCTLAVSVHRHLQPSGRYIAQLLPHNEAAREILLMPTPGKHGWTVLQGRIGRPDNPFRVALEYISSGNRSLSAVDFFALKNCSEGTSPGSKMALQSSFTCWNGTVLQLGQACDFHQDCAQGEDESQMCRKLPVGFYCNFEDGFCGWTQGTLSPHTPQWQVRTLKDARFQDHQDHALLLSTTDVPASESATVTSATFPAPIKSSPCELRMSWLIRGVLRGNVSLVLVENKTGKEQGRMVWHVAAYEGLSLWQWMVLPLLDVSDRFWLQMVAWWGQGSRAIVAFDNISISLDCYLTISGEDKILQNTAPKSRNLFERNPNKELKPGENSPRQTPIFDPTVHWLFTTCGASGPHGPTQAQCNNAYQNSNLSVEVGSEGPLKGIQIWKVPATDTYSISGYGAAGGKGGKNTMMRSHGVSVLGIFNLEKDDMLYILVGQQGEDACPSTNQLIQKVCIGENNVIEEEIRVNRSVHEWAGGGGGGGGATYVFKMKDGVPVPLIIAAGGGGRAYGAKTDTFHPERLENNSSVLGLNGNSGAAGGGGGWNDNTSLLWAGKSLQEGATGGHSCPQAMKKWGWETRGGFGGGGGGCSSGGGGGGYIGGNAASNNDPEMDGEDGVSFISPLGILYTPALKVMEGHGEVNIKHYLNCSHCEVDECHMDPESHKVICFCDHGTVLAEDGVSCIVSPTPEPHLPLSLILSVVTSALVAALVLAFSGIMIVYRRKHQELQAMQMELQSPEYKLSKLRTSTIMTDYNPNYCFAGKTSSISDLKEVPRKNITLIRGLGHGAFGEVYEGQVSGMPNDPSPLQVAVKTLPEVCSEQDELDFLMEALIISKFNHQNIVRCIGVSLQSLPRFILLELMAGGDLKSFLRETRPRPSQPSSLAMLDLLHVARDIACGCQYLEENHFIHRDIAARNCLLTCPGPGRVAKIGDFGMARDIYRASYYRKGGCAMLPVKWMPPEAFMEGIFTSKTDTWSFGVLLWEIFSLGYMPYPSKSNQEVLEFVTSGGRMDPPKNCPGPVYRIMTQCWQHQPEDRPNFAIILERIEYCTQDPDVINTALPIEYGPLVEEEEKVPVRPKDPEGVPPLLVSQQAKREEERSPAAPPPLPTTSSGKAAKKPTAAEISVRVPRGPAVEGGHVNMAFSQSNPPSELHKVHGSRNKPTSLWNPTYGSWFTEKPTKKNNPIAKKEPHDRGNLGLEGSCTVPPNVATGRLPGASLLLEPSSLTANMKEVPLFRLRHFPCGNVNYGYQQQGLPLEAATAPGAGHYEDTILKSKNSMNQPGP
# [10] = molecular target: ALK tyrosine kinase receptor (Homo sapiens) (UniProt Q9UM73); details: at 10 µM
# [11] = molecular target: T1, Activin receptor type-1B (Homo sapiens) (UniProt P36896); details: at 1 µM
# T1 sequence (whole entry): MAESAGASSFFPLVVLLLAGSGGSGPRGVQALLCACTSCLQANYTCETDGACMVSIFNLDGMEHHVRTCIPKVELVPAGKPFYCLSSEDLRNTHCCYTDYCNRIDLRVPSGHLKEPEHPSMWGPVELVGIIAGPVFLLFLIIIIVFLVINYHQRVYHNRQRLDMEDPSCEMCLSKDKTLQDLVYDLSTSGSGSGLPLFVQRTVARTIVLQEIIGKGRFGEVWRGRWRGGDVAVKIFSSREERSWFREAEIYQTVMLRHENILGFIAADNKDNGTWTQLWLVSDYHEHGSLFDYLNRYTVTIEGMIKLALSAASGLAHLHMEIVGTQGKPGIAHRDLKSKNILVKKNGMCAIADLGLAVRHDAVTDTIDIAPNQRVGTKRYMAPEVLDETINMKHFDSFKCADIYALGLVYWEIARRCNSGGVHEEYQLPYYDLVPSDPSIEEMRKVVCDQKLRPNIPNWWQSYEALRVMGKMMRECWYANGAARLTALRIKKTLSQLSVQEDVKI
# [12] = molecular target: T1, Activin receptor type-1B (Homo sapiens); details: at 10 µM
# [13] = molecular target: T2, AMP-activated protein kinase (AMPK) alpha-1/beta-1/gamma-1 (Homo sapiens) (UniProt P54619+Q9Y478+Q13131); details: at 1 µM
# [14] = molecular target: T2, AMP-activated protein kinase (AMPK) alpha-1/beta-1/gamma-1 (Homo sapiens); details: at 10 µM
# [15] = molecular target: T3, AMP-activated protein kinase, AMPK (Homo sapiens) (UniProt P54646+O43741+P54619+Q9UGJ0+Q9Y478+Q13131+Q9UGI9); details: at 1 µM
# [16] = molecular target: T3, AMP-activated protein kinase, AMPK (Homo sapiens); details: at 10 µM
# [17] = molecular target: T4, NUAK family SNF1-like kinase 1 (Homo sapiens) (UniProt O60285); details: at 1 µM
# T4 sequence (whole entry): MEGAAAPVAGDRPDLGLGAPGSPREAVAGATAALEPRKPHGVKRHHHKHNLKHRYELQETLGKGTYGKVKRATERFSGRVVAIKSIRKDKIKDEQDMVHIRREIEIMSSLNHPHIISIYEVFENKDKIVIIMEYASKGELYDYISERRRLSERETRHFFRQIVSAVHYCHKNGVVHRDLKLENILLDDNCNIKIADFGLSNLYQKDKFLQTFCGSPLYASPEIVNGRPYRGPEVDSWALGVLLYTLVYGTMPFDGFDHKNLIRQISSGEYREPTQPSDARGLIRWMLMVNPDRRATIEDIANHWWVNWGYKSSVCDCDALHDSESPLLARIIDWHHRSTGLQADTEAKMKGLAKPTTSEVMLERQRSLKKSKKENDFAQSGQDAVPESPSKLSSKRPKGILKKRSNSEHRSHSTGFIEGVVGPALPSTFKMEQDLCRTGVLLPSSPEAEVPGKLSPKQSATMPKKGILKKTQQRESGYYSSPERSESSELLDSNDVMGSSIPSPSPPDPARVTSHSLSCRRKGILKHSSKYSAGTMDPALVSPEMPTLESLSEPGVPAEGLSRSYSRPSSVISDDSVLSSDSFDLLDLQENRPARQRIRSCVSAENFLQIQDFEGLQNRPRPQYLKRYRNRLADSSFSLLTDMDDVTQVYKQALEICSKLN
# [18] = molecular target: T4, NUAK family SNF1-like kinase 1 (Homo sapiens); details: at 10 µM
# [19] = molecular target: T5, Mitogen-activated protein kinase kinase kinase 5 (Homo sapiens) (UniProt Q99683); details: at 1 µM
# T5 sequence (whole entry): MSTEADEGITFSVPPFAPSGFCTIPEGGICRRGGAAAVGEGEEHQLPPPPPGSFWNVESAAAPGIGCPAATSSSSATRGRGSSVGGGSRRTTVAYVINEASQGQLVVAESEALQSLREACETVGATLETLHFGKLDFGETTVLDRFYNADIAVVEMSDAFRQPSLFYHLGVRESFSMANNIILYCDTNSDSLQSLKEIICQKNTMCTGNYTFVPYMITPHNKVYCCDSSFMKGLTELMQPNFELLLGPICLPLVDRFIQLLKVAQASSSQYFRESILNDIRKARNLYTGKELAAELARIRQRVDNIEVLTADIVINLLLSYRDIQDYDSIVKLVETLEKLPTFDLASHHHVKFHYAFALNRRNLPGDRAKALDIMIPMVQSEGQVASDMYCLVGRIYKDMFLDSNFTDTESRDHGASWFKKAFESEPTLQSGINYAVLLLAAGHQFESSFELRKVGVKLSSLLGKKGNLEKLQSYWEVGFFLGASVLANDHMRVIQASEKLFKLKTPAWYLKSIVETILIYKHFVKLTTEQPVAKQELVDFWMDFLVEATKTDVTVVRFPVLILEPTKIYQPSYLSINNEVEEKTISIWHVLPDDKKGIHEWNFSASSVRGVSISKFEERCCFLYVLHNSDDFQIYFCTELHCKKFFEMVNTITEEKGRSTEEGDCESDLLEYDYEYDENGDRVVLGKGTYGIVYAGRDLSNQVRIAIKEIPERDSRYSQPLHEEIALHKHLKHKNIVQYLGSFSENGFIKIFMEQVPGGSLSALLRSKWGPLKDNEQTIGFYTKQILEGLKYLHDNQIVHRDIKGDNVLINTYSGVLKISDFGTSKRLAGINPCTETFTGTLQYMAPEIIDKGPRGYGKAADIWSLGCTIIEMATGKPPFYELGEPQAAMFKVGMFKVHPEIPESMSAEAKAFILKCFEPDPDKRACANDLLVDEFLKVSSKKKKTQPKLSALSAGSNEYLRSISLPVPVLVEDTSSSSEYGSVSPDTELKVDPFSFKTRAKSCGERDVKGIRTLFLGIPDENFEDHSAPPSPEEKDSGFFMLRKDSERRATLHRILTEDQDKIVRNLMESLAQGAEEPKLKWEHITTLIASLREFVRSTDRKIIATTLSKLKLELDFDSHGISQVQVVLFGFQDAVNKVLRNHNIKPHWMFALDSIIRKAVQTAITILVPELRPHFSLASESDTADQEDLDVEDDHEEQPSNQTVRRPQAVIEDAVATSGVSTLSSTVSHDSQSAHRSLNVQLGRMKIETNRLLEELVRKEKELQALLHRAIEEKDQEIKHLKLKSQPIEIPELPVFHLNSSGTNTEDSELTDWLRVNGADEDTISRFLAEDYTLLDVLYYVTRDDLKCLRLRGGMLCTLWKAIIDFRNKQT
# [20] = molecular target: Platelet-derived growth factor receptor alpha (Homo sapiens) (UniProt P16234); details: at 1 µM
# Chain of Platelet-derived growth factor receptor alpha (Homo sapiens) (P16234 whole entry): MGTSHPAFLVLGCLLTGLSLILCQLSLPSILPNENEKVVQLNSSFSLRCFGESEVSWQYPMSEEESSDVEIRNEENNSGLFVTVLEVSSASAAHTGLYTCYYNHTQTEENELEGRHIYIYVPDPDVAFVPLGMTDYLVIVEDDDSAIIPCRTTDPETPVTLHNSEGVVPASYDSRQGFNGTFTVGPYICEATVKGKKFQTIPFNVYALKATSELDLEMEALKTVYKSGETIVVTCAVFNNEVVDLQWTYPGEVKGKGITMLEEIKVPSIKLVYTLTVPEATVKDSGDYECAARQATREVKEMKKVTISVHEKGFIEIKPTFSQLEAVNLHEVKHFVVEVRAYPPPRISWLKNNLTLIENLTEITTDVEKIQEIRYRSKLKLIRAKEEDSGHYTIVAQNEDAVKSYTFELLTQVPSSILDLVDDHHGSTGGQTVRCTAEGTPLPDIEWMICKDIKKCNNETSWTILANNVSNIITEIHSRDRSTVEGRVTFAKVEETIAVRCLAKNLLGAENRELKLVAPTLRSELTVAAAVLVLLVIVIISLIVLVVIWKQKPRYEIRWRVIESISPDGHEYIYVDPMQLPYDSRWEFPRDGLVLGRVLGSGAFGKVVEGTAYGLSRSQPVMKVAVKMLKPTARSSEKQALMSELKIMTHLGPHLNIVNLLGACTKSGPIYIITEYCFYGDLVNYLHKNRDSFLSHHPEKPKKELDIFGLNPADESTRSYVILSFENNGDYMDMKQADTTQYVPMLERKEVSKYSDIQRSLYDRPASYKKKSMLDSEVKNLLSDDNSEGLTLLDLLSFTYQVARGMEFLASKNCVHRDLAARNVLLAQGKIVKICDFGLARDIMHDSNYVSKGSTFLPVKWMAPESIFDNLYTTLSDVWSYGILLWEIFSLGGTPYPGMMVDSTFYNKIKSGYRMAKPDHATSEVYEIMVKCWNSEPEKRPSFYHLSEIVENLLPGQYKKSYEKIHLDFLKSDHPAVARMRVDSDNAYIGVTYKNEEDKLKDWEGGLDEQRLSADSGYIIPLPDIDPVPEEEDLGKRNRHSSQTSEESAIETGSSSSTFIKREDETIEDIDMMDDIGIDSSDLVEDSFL
# Chain of Serine/threonine-protein kinase PAK 6 (Homo sapiens) (Q9NQU5 whole entry, looked up, the tested form may be a part): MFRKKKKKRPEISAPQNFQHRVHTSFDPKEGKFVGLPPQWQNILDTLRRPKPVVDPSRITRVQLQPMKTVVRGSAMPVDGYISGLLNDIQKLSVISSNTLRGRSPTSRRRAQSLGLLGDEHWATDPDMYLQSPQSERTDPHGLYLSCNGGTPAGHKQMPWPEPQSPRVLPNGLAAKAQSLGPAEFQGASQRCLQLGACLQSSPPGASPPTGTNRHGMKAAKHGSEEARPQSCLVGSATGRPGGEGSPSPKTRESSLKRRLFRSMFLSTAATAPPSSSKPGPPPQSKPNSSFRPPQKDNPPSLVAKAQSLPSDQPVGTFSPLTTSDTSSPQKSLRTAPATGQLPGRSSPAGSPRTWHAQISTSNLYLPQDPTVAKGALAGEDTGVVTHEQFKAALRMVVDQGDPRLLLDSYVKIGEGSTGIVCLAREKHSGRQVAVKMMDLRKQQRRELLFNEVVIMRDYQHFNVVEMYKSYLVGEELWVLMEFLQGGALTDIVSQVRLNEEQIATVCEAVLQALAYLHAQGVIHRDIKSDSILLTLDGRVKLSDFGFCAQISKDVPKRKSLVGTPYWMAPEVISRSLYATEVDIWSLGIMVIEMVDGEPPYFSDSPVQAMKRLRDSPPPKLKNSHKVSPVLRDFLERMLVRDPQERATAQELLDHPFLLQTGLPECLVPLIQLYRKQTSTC
smiles,measurement,setting,value
O=C1Nc2ccc3ncsc3c2/C1=C/c1c[nH]cn1,residual activity,[1],70%
same,residual activity,[2],34%
same,residual activity,[3],83%
same,residual activity,[4],36%
same,residual activity,[5],46%
same,residual activity,[6],2%
same,residual activity,[7],64%
same,residual activity,[8],17%
same,residual activity,[9],72%
same,residual activity,[10],57%
same,residual activity,[11],85%
same,residual activity,[12],13%
same,residual activity,[13],10%
same,residual activity,[14],2%
same,residual activity,[15],3%
same,residual activity,[16],3%
same,residual activity,[17],6%
same,residual activity,[18],5%
same,residual activity,[19],26%
same,residual activity,[20],68%
CSc1nc(-c2ccc(F)cc2)c(-c2ccnc(NC(C)c3ccccc3)c2)[nH]1 (centres undefined),residual activity,[5],95%
Cc1ccc(NC2=CC(=O)c3sc(C)nc3C2=O)cc1,residual activity,[5],81%
N/C(=N\[N+](=O)[O-])N/N=C\c1ccc(-c2cccc([N+](=O)[O-])c2)o1,residual activity,[3],82%
same,residual activity,[4],70%
same,residual activity,[7],85%
same,residual activity,[8],71%
same,residual activity,[9],85%
same,residual activity,[10],69%
same,residual activity,[15],90%
same,residual activity,[16],97%
same,residual activity,[19],96%
same,residual activity,[20],83%
NC(=O)Nc1sc(-c2ccc(F)cc2)cc1C(N)=O,residual activity,[5],107%
CCCC(=O)Oc1ccc2[nH]c(C(=O)c3cc4ccccc4[nH]3)cc2c1,residual activity,[5],122%
COc1ccc(OC)c2c(=S)c3ccccc3[nH]c12,residual activity,[5],108%
Cn1c2ccccc2c2c3c(c4c5ccccc5n(CCC#N)c4c21)CNC3=O,residual activity,[5],93%
CCn1cnc2c(Nc3cccc(Cl)c3)nc(N[C@@H]3CCCC[C@@H]3N)nc21,residual activity,[1],38%
same,residual activity,[2],11%
same,residual activity,[3],38%
same,residual activity,[4],10%
same,residual activity,[5],113%
same,residual activity,[6],69%
same,residual activity,[7],34%
same,residual activity,[8],4%
same,residual activity,[9],82%
same,residual activity,[10],34%
same,residual activity,[11],123%
same,residual activity,[13],77%
same,residual activity,[14],22%
same,residual activity,[15],64%
same,residual activity,[16],22%
same,residual activity,[17],38%
same,residual activity,[18],10%
same,residual activity,[19],91%
same,residual activity,[20],100%
Ic1cccc(CSc2nnc(-c3ccncc3)o2)c1,residual activity,[5],108%
c1ccc2c(-c3ccncc3)c[nH]c2c1,residual activity,[5],99%
CCCCc1c(-c2ccc(O)cc2)[nH]c2nccnc12,residual activity,[5],146%
CC(C)(C)n1nc(Cc2cccc3ccccc23)c2c(N)ncnc21,residual activity,[5],116%
C[S+]([O-])c1ccc(-c2nc(-c3ccc(F)cc3)c(-c3ccncc3)[nH]2)cc1 (centres undefined),residual activity,[1],105%
same,residual activity,[2],104%
same,residual activity,[3],110%
same,residual activity,[4],100%
same,residual activity,[5],113%
same,residual activity,[6],113%
same,residual activity,[7],93%
same,residual activity,[8],39%
same,residual activity,[9],122%
same,residual activity,[10],93%
same,residual activity,[11],87%
same,residual activity,[12],23%
same,residual activity,[13],109%
same,residual activity,[14],94%
same,residual activity,[15],104%
same,residual activity,[16],90%
same,residual activity,[17],97%
same,residual activity,[18],94%
same,residual activity,[19],138%
same,residual activity,[20],110%

# Reference: ChEMBL document CHEMBL2218924, “A broad activity screen in support of a chemogenomic map for kinase signalling research and drug discovery” (Biochem J, 2013)
